Test results reported in PubChem BioAssay (NCI).
This is part of a sample that, as a whole, favours compounds with a hit. Of some 83,000 tested, about 20% had one in any assay.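 In brief: 96-well plates, 48 h treatment, single concentration, percent growth endpoint.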 Calls of active or inactive are those of the source. Rule for the calls: active = growth percent below 10; inactive = the rest.

tested on: COLO 205 colon; assay: NCI-60 one-dose screen, 48 h (100 = growth as untreated, 0 = no growth, -100 = all killed); settings: 10 µM unless noted

Compound	growth
O=C(CCCCCCN1CC(=O)N2[C@H](c3ccc(Br)cc3)c3[nH]c4ccccc4c3C[C@@H]2C1=O)NO	38.7% (inactive)
NNCCc1ccc(NC(=O)CCCc2ccc(C(=O)Nc3ccccc3N)cc2)cc1	75.6% (inactive)
Cc1cccc[n+]1C1c2ccccc2-c2ccccc21	75.3% (inactive)
CN(C)S(=O)(=O)Oc1ccc(-c2sc3cc(OS(=O)(=O)N(C)C)ccc3c2C(=O)c2ccc(OCCN3CCCCC3)cc2)cc1	36.1% (inactive)
